# This excerpt belongs to a sample that is enriched for hits.
# ST2 IL33 inh: IL1RL1 inhibition; Q01638; AlphaLISA ST2-Fc/biotin-IL-33 interaction, 1 h; inhibition, % for hits at 17 µM; 78,000 tested, 2.3% active; AID 1259354; in the data active = inhibition above about 30%
# Target sequence (Q01638 whole entry, looked up): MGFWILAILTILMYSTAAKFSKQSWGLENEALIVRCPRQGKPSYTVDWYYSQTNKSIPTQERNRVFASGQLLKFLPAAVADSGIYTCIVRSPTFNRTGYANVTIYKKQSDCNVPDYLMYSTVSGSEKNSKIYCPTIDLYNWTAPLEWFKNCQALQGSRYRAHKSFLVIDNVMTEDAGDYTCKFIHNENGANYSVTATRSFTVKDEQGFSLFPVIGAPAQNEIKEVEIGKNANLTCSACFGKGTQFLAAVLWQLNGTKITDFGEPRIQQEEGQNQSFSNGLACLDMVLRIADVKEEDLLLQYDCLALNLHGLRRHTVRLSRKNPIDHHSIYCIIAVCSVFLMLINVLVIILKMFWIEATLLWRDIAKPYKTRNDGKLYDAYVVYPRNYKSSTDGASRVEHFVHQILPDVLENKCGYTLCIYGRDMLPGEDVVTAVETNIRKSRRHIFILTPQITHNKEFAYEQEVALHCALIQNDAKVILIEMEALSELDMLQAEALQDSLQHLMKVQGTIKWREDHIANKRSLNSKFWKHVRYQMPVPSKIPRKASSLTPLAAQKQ
# Numbers without * were called inactive; i = inactive; ! = repeats disagree.
SMILES,ST2 IL33 inh
OC(C#CC(O)(c1ccccc1)c1ccccc1)c1ccccc1F (stereo not drawn),i
c1ccc(CN2CC[C@H](c3nnc(-c4cccnc4)o3)C2)nc1,i
O=[N+]([O-])c1ccc(CN2CCN(Cc3ccccc3)CC2)o1,i
CCOC(=O)COc1cc2c(C(=O)OC)c(C)oc2cc1Br,i
Cc1ccc(NC(=O)c2cccc(F)c2)cc1[N+](=O)[O-],i
COc1cc(C2C(C#N)=C(N)OC3=C2C(=O)CC(c2ccccc2)C3)ccc1OCc1ccccc1 (stereo not drawn),37%*
Cc1ccc(-c2cc(C(=O)NCc3nnc4n3CCC4)n[nH]2)s1,i
COc1ccc(NC(=O)CSc2ncccn2)cc1,i
O=C(O)C1C2CCC(C2)[C@H]1C(=O)Nc1cc(F)ccc1F (stereo partly drawn),i
CN(C)CCNC(=O)c1cc2c(=O)n3ccccc3nc2n1C,i
COc1ccc(OCCn2c(=N)n(CC(C)C)c3ccccc32)cc1,i
COc1cccc(-c2noc3c2CN(C(=O)Cc2cccs2)CC3)c1,i
Cc1ccc(NC(=O)COc2ccc(Cl)cc2)c([N+](=O)[O-])c1,i
COC(=O)c1cccc(C(=O)N2CCCC(CCC(=O)N3CCN(C)CC3)C2)c1 (stereo not drawn),i
O=C(Cn1cnc2c(oc3ccccc32)c1=O)Nc1cccc(F)c1,i
CCN(CC)CCNc1c2c(c(C#N)c3nc4ccccc4n13)CCC2,i
CCN(CC)S(=O)(=O)c1ccc(C(=O)Nc2cc(C)c3c(=O)oc4ccccc4c3n2)cc1,i
Cc1ccc(C)c(NC(=O)CCNC2CCN(C(=O)c3ccccc3)CC2)c1,i
N#Cc1nc(COc2ccccc2)oc1NCc1ccc(F)cc1,34%*
O=C(Nc1ccccc1F)c1c[nH]c(=O)n(-c2ccccc2)c1=O,i
Cc1nnsc1CN(C)Cc1cccc(C(=O)Nc2cnn(C)c2)c1,i
Cc1cc(C)n(C2CCN(Cc3cc(C(C)C)no3)C2)n1 (stereo not drawn),i
O=C(Nc1c(-c2cccs2)nc2ccccn12)c1ccc2c(c1)OCO2,i
COc1ccc(C2CC(C3C(=O)c4ccccc4C3=O)=NN2)cc1 (stereo not drawn),36%*
Cc1ccc(C)c2c(C)c(C(=O)N3CCOC(Cc4ccccc4)C3)[nH]c12 (stereo not drawn),i
SMILES,ST2 IL33 inh
Clc1ccc2nc(-c3ccco3)c(Nc3ccc4c(c3)OCO4)n2c1,i
CC(Cn1cnc2ccccc21)C(=O)O (stereo not drawn),i
CC(C)c1[nH]nc2c1C(c1cn[nH]c1-c1ccc(F)cc1)C(C#N)=C(N)O2 (stereo not drawn),i
Nc1ccc(Oc2ccc(-c3nc(N)nc(N)n3)cc2)cc1,i
COc1ccc(OC)c(CNC(=O)c2cc(-c3cccs3)nc3ccccc23)c1,i
O=C1c2ccc(Oc3cccc([N+](=O)[O-])c3)cc2C(=O)N1c1c[nH]c(=O)[nH]c1=O,31%*
O[C@H]1CN[C@H](c2nc(-c3ccc4c(c3)OCO4)no2)C1,i
Cc1[nH]n(-c2ccccc2)c(=O)c1C=Nc1cc([N+](=O)[O-])cc([N+](=O)[O-])c1,i
CCN(CC)c1ccc(C(Nc2ccccn2)c2ccc3cccnc3c2O)cc1 (stereo not drawn),36%*
O=c1c2c(nc(SCc3ccc(F)cc3)n1-c1ccc(F)cc1)CCS2,i
Cn1c(=O)c(-c2ccccc2N)nc2cc3ccccc3cc21,32%*
CN1CCN(C(=O)CC[C@@H]2CNC(=O)[C@@H]3C[C@H](NC(=O)Nc4ccccc4)CN23)CC1,i
CCc1nc(C)ccc1OCC(=O)N1C[C@H](N)C[C@H]1C(=O)NC,i
CCOc1cc(C2C3=C(Nc4c2c(=O)n(C)c(=O)n4C)c2ccccc2C3=O)ccc1O (stereo not drawn),i
OCCOc1ccccc1CN1CCN(c2ncnc3ccccc23)CC1,i
O=c1/c(=C/c2ccco2)sc2n1CN(c1ccc([N+](=O)[O-])cc1)CN=2,i
Cc1ccc2c(c1)C(O)(CC(=O)c1cccc([N+](=O)[O-])c1)C(=O)N2 (stereo not drawn),i
CC1(C)CC(=O)C2=C(C1)Nc1nc(SCc3ccccc3Cl)nn1C2c1ccncc1 (stereo not drawn),42%*!
CCc1ccc(C2CC(c3ccc(Cl)cc3)n3ncnc3N2)cc1 (stereo not drawn),i
CNC(=O)c1ccc(C)c([N+](=O)[O-])c1,i
CN(C)c1ccc(C(=O)Nc2nc3ccc(Cl)cc3s2)cc1,i
CCCOc1cccc(C(=O)Nc2cc(Cl)ccc2C(=O)O)c1,i
O=C1C2C(c3cccc(F)c3)OC3(C(=O)c4ccccc4C3=O)C2C(=O)N1C1CCCCC1 (stereo not drawn),i
COc1ccc(CN[C@H]2C[C@H]3C(=O)NC[C@@H](CCC(=O)N4CCN(c5ccccn5)CC4)N3C2)cc1,i
Cc1ccc(CN2CC[C@@H]3[C@H]2C(=O)NC[C@H](CCC(=O)N2CCN(c4ccccc4)CC2)N3C)cc1,i
SMILES,ST2 IL33 inh
CC(=O)Nc1ccc(S(=O)(=O)Nc2nc3ccccc3nc2Nc2cccc(O)c2)cc1,i
CCN1/C(=C2\C(=O)N(c3ccc(Cl)cc3)N=C2C)C=Cc2ccccc21,i
CCOc1ccc(S(=O)(=O)NCc2ccccc2)c2cccnc12,i
O=C(O)CN=C(NS(=O)(=O)c1ccccc1)c1ccccc1,38%*
Cc1ccccc1C(=O)N1CCN(c2ccc([N+](=O)[O-])c(N3CCOCC3)c2)CC1,i
c1ccc2c(CN3CCOCC3)ccnc2c1,40%*
N#Cc1ccccc1N=Cc1ccc(Br)c([N+](=O)[O-])c1,30%*
COc1ccc(Cl)cc1/C=C1/NC(=O)NC1=O,i
CC(C)c1ccc(NC(=O)c2ccc(Cl)cc2[N+](=O)[O-])cc1,i
CCOC(=O)c1sc2nc(C)nc(OCc3ccccc3Cl)c2c1C,i
CCCCCn1c(N)c(C#N)c2nc3ccccc3nc21,i
Cc1ccc(NC(=O)c2cccc(S(=O)(=O)N3CCCCC3)c2)cc1,i
O=C1OC(c2ccc(Oc3ccccc3)cc2)=C/C1=C\c1ccco1,54%*
CCOc1cc(C(=O)Nc2c3c(nn2-c2ccc(C)cc2)CSC3)cc(OCC)c1OCC,i
COc1ccc(Br)cc1/C=C1/SC(N2CCOCC2)=NC1=O,i
O=C(NCc1ccco1)c1ccc([N+](=O)[O-])cc1,i
CC1(C)[C@@H]2CC[C@H](CNC(=O)c3cc(Cn4cnc5ccccc54)[nH]n3)[C@H]1C2,i
O=C1CCCN1c1ccccc1O,i
O=C1N=c2ccc(F)cc2=C1c1sc(Nc2ccc(Br)cc2)nc1O,i
CC1(C(=O)NC2CCCCCC2)CCC(=O)N1Cc1ccco1 (stereo not drawn),i
Cc1cc(-c2cc3c(n(Cc4cccnc4)c2=O)CCN(C(=O)COc2ccccc2)C3)ccc1F,i
COc1ccc(C(=O)N[C@H]2CC[C@]3(C)CCC([C@H](C)C(=O)N(C)Cc4cccnc4)[C@H](O)[C@H]3[C@@H]2C)cc1 (stereo partly drawn),53%*
Cc1c(C(=O)Nc2ccccc2[N+](=O)[O-])csc1-c1ccccc1,35%*
O=C(Nc1ccc2oc(-c3ccncc3)nc2c1)c1ccc(-c2ccccc2)o1,41%*
O=C(NCc1csc(-c2cnccn2)n1)c1cccc2c1NCCC2,i

# Screening data: PubChem, Paczesny and Yang Labs, IUPUI and University of Michigan
